Results from PubChem BioAssay.
The source made the active and inactive calls.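 Rule for the calls, unless noted: active = fluorescence slope higher than the sample average by over 3 SD (cut at about -0.22 in these data, passing the limit was not always enough); inactive = the rest.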

How the values were obtained:
[1] = inhibitors of TNFa-induced NFkB p65 translocation, primary screen, imaging, HUVEC, MLSMR starter and 10KST1 sets (AID 438;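 active = inhibition above 20% together with a positive visual image hit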;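 note: compound added about 3h40 before a 20 min TNFalpha stimulation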;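 for inhibition: signal is the nuclear over cytoplasmic p65 intensity ratio per well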); conditions: HUVEC TNFa-induced p65 nuclear translocation; cell count: measured here: nuclei count (cytotoxicity indicator), at 2.08 µM; inhibition: at 2 µM, stronger effect = higher value, 0% TNFa-plus-vehicle, 100% no-TNFa wells
[2] = reduction of polyQ htt aggregates in cells – imaging, exon1htt(103Q)mCFP cells, high-content imaging, primary screen (AID 483;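 active = visual image review flags a hit and inhibition of aggregation exceeds 20%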;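 note: compound exposure lasted 3 days before fixation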;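 for nuclei count: percent of the per-plate median nuclei count of sample wells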); conditions: exon1htt(103Q)mCFP cell line, aggregate imaging, at 2 µM; inhibition of aggregation: stronger effect = higher value; nuclei count: measured here: cell count, toxicity
[3] = endothelial E-selectin expression blockers – imaging, HUVEC, immunofluorescence, MLSMR starter and 10KST1 sets, primary screen (AID 487;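 active = visually confirmed hit in the image check and inhibition above 20%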;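 for inhibition: signal is fraction of cell area covered by stained E-selectin grains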;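 for nuclei count: 100% = median nuclei count of all wells on the same plate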); conditions: HUVEC TNFalpha-induced E-selectin immunofluorescence imaging, at 2 µM; inhibition: stronger effect = higher value; nuclei count: measured here: cell number, toxicity
[4] = molecular target: Voltage-gated potassium channel subunit beta-2 (Rattus norvegicus) (UniProt P62483); experiment: inhibitors of rat Kvbeta2 reductase activity – biochemical, NADPH fluorescence, primary screen (AID 622); conditions: recombinant KvBeta, 4-cyanobenzaldehyde reduction, at 10 µM, stronger effect = higher value;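 note: slope of raw intensity against log time taken from 70 to 1610 s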
Chain of Voltage-gated potassium channel subunit beta-2 (Rattus norvegicus) (P62483 whole entry, looked up): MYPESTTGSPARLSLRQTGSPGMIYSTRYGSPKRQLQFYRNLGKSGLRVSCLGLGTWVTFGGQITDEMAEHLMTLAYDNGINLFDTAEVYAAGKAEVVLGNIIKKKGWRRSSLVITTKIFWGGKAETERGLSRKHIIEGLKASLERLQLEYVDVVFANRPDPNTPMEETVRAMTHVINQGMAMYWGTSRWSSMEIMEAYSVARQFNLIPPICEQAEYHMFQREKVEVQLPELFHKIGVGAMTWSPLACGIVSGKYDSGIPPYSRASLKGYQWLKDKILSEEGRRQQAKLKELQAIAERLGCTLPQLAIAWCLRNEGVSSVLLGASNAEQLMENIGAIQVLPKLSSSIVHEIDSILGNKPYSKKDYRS

[5] = molecular target: Voltage-gated potassium channel subunit beta-2 (Rattus norvegicus) (UniProt P62483); experiment: enhancers of rat Kvbeta2 NADPH turnover – biochemical, NADPH fluorescence, primary screen (AID 623;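 active = NADPH fluorescence slope more negative than the mean of all samples by about 3 SD, 99.7% confidence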;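 note: fluorescence intensity change per second fitted from 20 to 320 s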); conditions: Recombinant KvBeta, NADPH fluorescence decrease slope, 10 min; at 10 µM; stronger effect = lower value
[6] = molecular target: Alpha-2C adrenergic receptor (Homo sapiens) (UniProt P18825); experiment: compounds altering alpha2C-coupled GIRK flux – cell-based, HEK293 alpha2C/GIRK1/2, thallium flux, primary screen (AID 624;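 active = fluorescence slope after compound addition differing from the mean of all screened samples at 99.7% confidence, in either direction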;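 note: slope of fluorescence ratio to pre-addition baseline per second over 15 to 24 s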); conditions: thallium flux BTC fluorescence, at 10 µM, actives lie on both sides
Chain of Alpha-2C adrenergic receptor (Homo sapiens) (P18825 whole entry, looked up): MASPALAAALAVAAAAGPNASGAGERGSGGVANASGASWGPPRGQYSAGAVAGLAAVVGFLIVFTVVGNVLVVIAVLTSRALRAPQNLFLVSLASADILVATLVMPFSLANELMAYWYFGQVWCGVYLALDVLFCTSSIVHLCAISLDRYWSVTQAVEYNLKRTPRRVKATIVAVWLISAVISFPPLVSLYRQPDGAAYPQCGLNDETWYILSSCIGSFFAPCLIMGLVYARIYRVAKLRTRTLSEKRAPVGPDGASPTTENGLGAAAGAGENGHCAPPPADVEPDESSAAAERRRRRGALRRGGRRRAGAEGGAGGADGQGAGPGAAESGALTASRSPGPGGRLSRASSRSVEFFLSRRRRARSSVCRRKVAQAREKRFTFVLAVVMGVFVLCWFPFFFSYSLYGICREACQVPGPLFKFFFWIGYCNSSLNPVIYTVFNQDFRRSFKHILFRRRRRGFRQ

[7] = blockers of RIG-like receptor reporter activation – cell-based, Sendai virus stimulus, luciferase, 10K MLSCN set, TLR/RLR signaling modifier project, primary screen (AID 602276;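 active = inhibition at or above 50% at 10 µM; inactive = inhibition below 50%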;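 note: firefly luciferase from ISG56 promoter only with Renilla not read in this screen; 0% = Sendai virus plus DMSO and 100% = medium plus DMSO without virus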); conditions: HEK293 RL24 IRF3 luciferase reporter, at 10 µM, stronger effect = higher value
[8] = TLR3 IRF3 reporter activation blockers – cell-based, poly I:C stimulus, luciferase, 10K MLSCN set, primary screen (AID 602277;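 active = inhibition of the reporter signal at or above 50%; inactive = inhibition below 50%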); conditions: HEK293-TLR3 RL24 IRF3 luciferase reporter, at 10 µM, stronger effect = higher value

SMILES | cell count [1] | inhibition [1] | inhibition of aggregation [2] | nuclei count [2] [%] | inhibition [3] | nuclei count [3] [%] | fluorescence slope [4] | NADPH fluorescence slope [5] | slope [6] | inhibition [7] | inhibition [8]
Cc1cccc2cc(CN(CCN3CCCC3)C(=O)NC3CCCCC3)c(=O)[nH]c12 | 641 | -7.5% (inactive) | -0.1% (inactive) | 84.8 | -7.3% (inactive) | 97 | -0.428 (inactive) | 1e-05 (inactive) | 0.00641 (inactive) | 12.6% (inactive) | 38.4% (inactive)
c1ccc(-c2ccccc2OCCn2cncn2)cc1 | 780 | -12.5% (inactive) | 22.9% (inactive) | 112 | -63.6% (inactive) | 111 | -0.485 (inactive) | -3e-05 (inactive) | 0.00513 (inactive) | 2.95% (inactive) | 26% (inactive)
Nc1cc(CN2C(=O)c3ccccc3C2=O)cc(Cl)c1O | 451 | -1.8% (inactive) | 14.9% (inactive) | 100 | -74.6% (inactive) | 159 | -0.401 (inactive) | -5.2e-05 (inactive) | 0.00582 (inactive) | 12.8% (inactive) | 36.4% (inactive)
CCOC(=O)N1CCC(n2c(=S)[nH]c3cc(OC)c(OC)cc3c2=O)CC1 | 471 | 4.8% (inactive) | -23.4% (inactive) | 108 | -6.8% (inactive) | 105 | -0.631 (inactive) | 4.7e-05 (inactive) | 0.00633 (inactive) | 14.4% (inactive) | 23.2% (inactive)
N#CCOc1nc(N2CCOCC2)nc(N2CCOCC2)n1 | 552 | -30.6% (inactive) | 3% (inactive) | 76.6 | -10.4% (inactive) | 100 | -0.287 (inactive) | -4.5e-05 (inactive) | 0.00534 (inactive) | 10.5% (inactive) | 18.6% (inactive)
O=C(C1CCCN(S(=O)(=O)c2cnc[nH]2)C1)N1CCN(c2ccc(Cl)cc2)CC1 (stereo not drawn) | 566 | 8% (inactive) | -31.8% (inactive) | 103 | -71.3% (inactive) | 123 | -0.523 (inactive) | 3.4e-05 (inactive) | 0.00672 (inactive) | -6.86% (inactive) | 0.571% (inactive)
N#Cc1ccccc1Cn1c(=O)n(Cc2ccc(C(=O)NCc3ccco3)cc2)c(=O)c2sccc21 | 865 | -0.6% (inactive) | 9.3% (inactive) | 120 | -55.6% (inactive) | 115 | -0.577 (inactive) | -4.1e-05 (inactive) | 0.00686 (inactive) | 11.4% (inactive) | 17.2% (inactive)
CC(=O)C1=C(C)NC(=O)NC1c1cccc(O)c1 (stereo not drawn) | 454 | 7.3% (inactive) | 0% (inactive) | 111 | -36.2% (inactive) | 110 | -0.399 (inactive) | -5e-05 (inactive) | 0.00509 (inactive) | 14.2% (inactive) | 16% (inactive)
CS(=O)(=O)N(Cc1ccccc1)c1ccc(C(=O)N2CCOCC2)cc1 | 297 | 11.6% (inactive) | 23% (inactive) | 91.2 | 41.9% (inactive) | 96.9 | -0.516 (inactive) | -1.2e-05 (inactive) | 0.00702 (inactive) | -11.4% (inactive) | 0.146% (inactive)
Cc1cc(C)nc(Sc2ccc3nnc(C(F)(F)C(F)(F)C(F)(F)F)n3n2)n1 | 564 | -21.1% (inactive) | -9.9% (inactive) | 115 | 4.1% (inactive) | 99.7 | -0.495 (inactive) | -3.3e-05 (inactive) | 0.00541 (inactive) | -0.722% (inactive) | 24.8% (inactive)
O=P(O)(CN1CCCCCC1)CN1CCCCCC1 | 575 | 13.9% (inactive) | -5.3% (inactive) | 107 | 6% (inactive) | 112 | -0.484 (inactive) | -5.2e-05 (inactive) | 0.0053 (inactive) | -7.54% (inactive) | 17.4% (inactive)
CC(C)CCNC(=O)Cn1c(NCCC(C)C)nc2c1c(=O)n(C)c(=O)n2C | 544 | -8.3% (inactive) | 28.1% (inactive) | 80.1 | -11.6% (inactive) | 102 | -0.623 (inactive) | 8.9e-06 (inactive) | 0.0069 (inactive) | 3.06% (inactive) | 33.2% (inactive)
Nc1nonc1N1CCCCC1 | 437 | -8.1% (inactive) | -6.7% (inactive) | 107 | 27.5% (inactive) | 104 | -0.474 (inactive) | -4.6e-05 (inactive) | 0.00308 (inactive) | 4.11% (inactive) | 26.3% (inactive)
O=C(Nc1ccc(N2C(=O)C3C4C=CC(C4)C3C2=O)cc1)Nc1nncs1 (stereo not drawn) | 668 | -9.8% (inactive) | 4.9% (inactive) | 92 | -77.5% (inactive) | 125 | -0.579 (inactive) | 6.4e-08 (inactive) | 0.0068 (inactive) | 2.97% (inactive) | -2% (inactive)
CCCN1CCC(NC(=O)Nc2ccc(OC)c(OC)c2)CC1 | 308 | -0.5% (inactive) | 12.6% (inactive) | 87.5 | -43.3% (inactive) | 107 | -0.383 (inactive) | 1.9e-05 (inactive) | 0.00372 (inactive) | 9.89% (inactive) | 33.2% (inactive)
Nc1nc(-n2cnnc2)nn1-c1ccccc1 | 414 | 5.5% (inactive) | -0.2% (inactive) | 97 | -44% (inactive) | 118 | -0.366 (inactive) | -3e-05 (inactive) | 0.0053 (inactive) | 4.93% (inactive) | 4.43% (inactive)
O=C(Nc1cnn(Cc2ccc(F)cc2)c1)c1cnccn1 | 582 | -17% (inactive) | -7.5% (inactive) | 109 | -94.9% (inactive) | 120 | -0.504 (inactive) | -4.3e-05 (inactive) | 0.00522 (inactive) | 4.25% (inactive) | 8.05% (inactive)
CCOc1ccc(NS(=O)(=O)c2ccc(OCC(=O)N3CCCC3)cc2)cc1 | 422 | -15.4% (inactive) | 43.4% (active) | 98.7 | -56.1% (inactive) | 169 | -0.465 (inactive) | -4.2e-05 (inactive) | 0.00531 (inactive) | 8.25% (inactive) | 13.9% (inactive)
CCSc1nnc(NC(=O)C2CCCN(S(=O)(=O)c3cnc[nH]3)C2)s1 (stereo not drawn) | 577 | -0.5% (inactive) | 10% (inactive) | 101 | -101% (inactive) | 125 | -0.537 (inactive) | -2.1e-05 (inactive) | 0.00708 (inactive) | 9.63% (inactive) | 21.5% (inactive)
CCN(CC)S(=O)(=O)c1ccc(Br)c(OC)c1 | 374 | 4.5% (inactive) | -7.1% (inactive) | 100 | -15.1% (inactive) | 107 | -0.371 (inactive) | -5.2e-05 (inactive) | 0.00493 (inactive) | 18.3% (inactive) | 34.5% (inactive)
CCCC(=O)Nc1cnc(NC(=O)c2cccc(F)c2)cc1C | 465 | 14.1% (inactive) | 6.6% (inactive) | 95.6 | 46% (inactive) | 103 | -0.563 (inactive) | 4e-05 (inactive) | 0.00559 (inactive) | -24.4% (inactive) | -162% (inactive)
CCc1cc(=O)oc2cc(OC(C)=O)cc(OC(C)=O)c12 | 602 | -6% (inactive) | 12.3% (inactive) | 104 | 19.2% (inactive) | 97.5 | -0.0715 (active) | 2.1e-05 (inactive) | 0.00397 (inactive) | 11.6% (inactive) | 14% (inactive)
CC(=O)Nc1ccc(S(=O)(=O)N2CCC(NC(C)=O)(c3cccc(F)c3)CC2)cc1 | 682 | -5.8% (inactive) | -25.6% (inactive) | 130 | -10.1% (inactive) | 109 | -0.494 (inactive) | -4.3e-05 (inactive) | 0.0062 (inactive) | 8.44% (inactive) | 28.9% (inactive)
COc1ccc(-n2c(=O)c3c4c(sc3n3c(C)nnc23)CCCC4)cc1 | 415 | 3.3% (inactive) | 4.3% (inactive) | 100 | -7.4% (inactive) | 116 | -0.35 (inactive) | -2.4e-05 (inactive) | 0.00664 (inactive) | 4.81% (inactive) | 19.4% (inactive)
O=C(NCC(F)(F)F)Nc1cccnc1 | 309 | 6.5% (inactive) | -5.6% (inactive) | 100 | -117% (inactive) | 119 | -0.318 (inactive) | -5.2e-05 (inactive) | 0.00372 (inactive) | -2.55% (inactive) | 3.81% (inactive)
O=C(NCCCn1ccnc1)c1cnn2c1NC(c1ccccc1)CC2C(F)(F)F (stereo not drawn) | 616 | -4.9% (inactive) | -5.5% (inactive) | 98.3 | 6.6% (inactive) | 93 | -0.389 (inactive) | 3.1e-05 (inactive) | 0.00374 (inactive) | -0.0558% (inactive) | 15.6% (inactive)
O=C(CSc1nnc2scc(-c3ccccc3)n12)Nc1nsc(-c2ccccc2)n1 | 673 | -14.1% (inactive) | 2.8% (inactive) | 107 | 34.5% (inactive) | 97.5 | -0.381 (inactive) | 1.4e-05 (inactive) | 0.00626 (inactive) | 9.78% (inactive) | -32.6% (inactive)
Cc1ccc(Cn2c(SCCN3CCCCC3)nc3c2c(=O)[nH]c(=O)n3C)cc1 | 575 | -6.4% (inactive) | 5.6% (inactive) | 71.5 | 29.9% (inactive) | 100 | -0.577 (inactive) | -2.5e-05 (inactive) | 0.00647 (inactive) | 3.78% (inactive) | 32.9% (inactive)
